# Measurements as given in ChEMBL document CHEMBL4513143, “CO-ADD screening of University of Natural Resources and Life (Austria) compounds”.
# Measured potencies and affinities stand elsewhere.
# Legend:
# [1] = tested on: Klebsiella pneumoniae; details: Concentration 32 ug.mL-1; ASSAY_TEST Inhibition of Bacterial Growth; detection method Absorption (OD600); MEDIA CAMHB; plate type 384well; NBS; CORNING #3640; time 18 hr
# [2] = tested on: Candida albicans; details: 32 ug/mL
# [3] = tested on: Cryptococcus neoformans; details: Concentration 32 ug.mL-1; ASSAY_TEST Inhibition of Fungal Growth; detection method Resazurin; Absorption (OD600-OD570); plate type 384well; NBS; CORNING #3640
smiles,measurement,setting,value
[N-]=[N+]=NC[C@H]1OC(O)[C@@H](O)[C@@H]1O (stereo partly drawn),Inhibition,[1],29.69%
same,Inhibition,[2],3.08%
same,Inhibition,[3],-7.43%
